Shown is part of a subset that was picked to be rich in hits.
HIV RNase H inh = HIV-1 RT RNase H inhibitors, primary screen, biochemical, fluorescence; Gag-Pol polyprotein (Human immunodeficiency virus type 1 group M subtype B (isolate …; RT-RNase H RNA/DNA duplex cleavage; inhibition, % at 10 µM; 65,000 tested, 1.9% active; AID 565, 2006; in the data active = inhibition above about 50%
RmlCD inh mix = RmlC and RmlD coupled enzyme inhibitors, primary screen, biochemical, 384-well, compound mixtures, retest; inhibition, % at 5.5 µM; 110,000 tested, 0.39% active; AID 1532, 2009; RmlC/RmlD coupled enzyme inhibition, 384-well mixture HTS; in the data active = inhibition above about 30%, passing the limit was not always enough
An asterisk follows results filed as active.

`Cc1ccc(-c2cc(C(=O)Nc3ccccc3C)c3ccccc3n2)o1` gave RmlCD inh mix -38.
For COc1ccc(C2SCC(=O)Nc3c2c(=O)[nH]n3C2CCCCCC2)cc1 (stereo unspecified) the results were HIV RNase H inh -1 and RmlCD inh mix 25.
CCC(Sc1nc2cc3c(cc2c(=O)n1Cc1ccco1)OCO3)C(=O)Nc1cccc(OC)c1 (stereo unspecified) was read as HIV RNase H inh 60* and RmlCD inh mix 8.
`CC(=O)c1ccc(NC(=O)C2CCN(S(=O)(=O)c3cccc4cccnc34)CC2)cc1` gave HIV RNase H inh -41 and RmlCD inh mix 4.
Screening CCOC(=O)c1c(NC(=O)c2csc(C)c2)sc(C(C)=O)c1C returned HIV RNase H inh -11.
O=C(CSC1=NCCS1)Nc1ccc(S(=O)(=O)NC2CCCCC2)cc1 was read as RmlCD inh mix -6.
CC(C)=C1SC(N2CCCCC2)=NC1=O was read as RmlCD inh mix 12.
Screening Cc1cccn2c(=O)c3cc(C#N)c(=NC(=O)c4ccncc4)n(CCCOC(C)C)c3nc12 returned HIV RNase H inh -2 and RmlCD inh mix inconclusive.
O=C(c1ccc2c(=O)n(Cc3ccc4c(c3)OCO4)c(=S)[nH]c2c1)N1CCCCC1 was read as HIV RNase H inh 61* and RmlCD inh mix -10.
For O=C(Nc1ccccc1NC(=O)NC1CCCCC1)NC1CCCCC1 the results were HIV RNase H inh 69* and RmlCD inh mix 11.
`CCOC(=O)c1c(-c2ccccc2)csc1NC(=O)c1ccc(N2C(=O)CCC2=O)cc1` gave RmlCD inh mix 20.
`Cc1oc(-c2ccc(F)cc2)cc1-c1nn2c(-c3ccoc3C)nnc2s1` gave HIV RNase H inh 63* and RmlCD inh mix 6.
Screening Cc1nn(C(=O)c2cccs2)c(C)c1CN1C(=O)c2ccccc2C1=O returned HIV RNase H inh 64* and RmlCD inh mix -6.
For CSc1nc2c(c(=O)n1C)SC(C)C2 (stereo unspecified) the results were HIV RNase H inh -3 and RmlCD inh mix 9.
`CN1C(=O)c2c(sc3c2CCCC3)NC1c1ccccc1O` (stereo unspecified) gave HIV RNase H inh 52* and RmlCD inh mix -5.
For O=C(CSc1nc2c([nH]c3ccccc32)c(=O)n1-c1ccccc1)N1CCOCC1 the results were HIV RNase H inh 4 and RmlCD inh mix -10.
For CCCCn1c(=O)c(C(=O)NCc2ccncc2)c(O)c2ccccc21 the results were HIV RNase H inh 8 and RmlCD inh mix -6.
`Cc1ccc(NC(=S)N2CCN(C(=O)C3CCCO3)CC2)c(C)c1` (stereo unspecified) gave RmlCD inh mix -6.
Screening CC(CN1CCCCC1)OC(=O)C(C)(c1ccccc1)c1ccccc1 (stereo unspecified) returned RmlCD inh mix 4.
For CCOC(=O)N1N=C(c2ccc(C)cc2)CC1(O)C(F)(F)F (stereo unspecified) the results were RmlCD inh mix -12.
CN(C(=O)c1cccnc1)c1nnc(-c2cnccn2)s1 was read as HIV RNase H inh -5 and RmlCD inh mix 4.
Cc1cc(C)nc(SCc2nc3nc(C)cc(C)n3c2Br)n1 was read as RmlCD inh mix 13.
`CC(=O)N1CCN(c2nc(-c3ccco3)c3c(c2C#N)CC(C)(C)SC3)CC1` gave RmlCD inh mix -35.
Screening CCCC(=O)Nc1cc(C)c2c(=O)oc3ccccc3c2n1 returned HIV RNase H inh -18 and RmlCD inh mix 8.
CCc1ccccc1NC(=S)N(CCN(C)C)C(C)c1ccccn1 (stereo unspecified) was read as RmlCD inh mix 162.
O=C(Nc1nnc(-c2ccccc2)o1)c1nc2ccccc2s1 was read as HIV RNase H inh 66* and RmlCD inh mix 29.
Screening CCOC(=O)c1cnc(-n2nc(C)cc2C)nc1NCCO returned RmlCD inh mix 104.
CCCc1[nH]nc2c1C(c1ccc(OCCN3CCOCC3)c(OC)c1)C(C#N)=C(N)O2 (stereo unspecified) was read as HIV RNase H inh 2 and RmlCD inh mix -13.
Screening CC(C)n1c(SCCCc2ccccc2)nc2c1c(=O)[nH]c(=O)n2C returned HIV RNase H inh 56* and RmlCD inh mix -1.
CCOC(=O)c1c(NC(=O)CSc2nnc(C)s2)sc2c1CCCCC2 was read as RmlCD inh mix 11.
For CCc1nnc(NC(=O)c2c(O)c3cccc4c3n(c2=O)CC4)s1 the results were HIV RNase H inh -6.
Screening CC(C)Oc1ccc2c3c(c(=O)oc2c1)CCC3 returned HIV RNase H inh -30 and RmlCD inh mix 1.
Screening COc1ccc(Cc2nn[nH]n2)cc1 returned RmlCD inh mix 13.
`COc1cc(-c2nnc3sc(C4CCCCC4)nn23)cc(OC)c1OC` gave HIV RNase H inh -22 and RmlCD inh mix 8.
`CCOC(=O)c1c(C)n(C)c2c(C)cc(O)c(OC(=O)CC)c12` gave HIV RNase H inh 56* and RmlCD inh mix 9.
For CCOC(=O)/C=C/S(=O)(=O)c1ccc(NC(C)=O)cc1 the results were HIV RNase H inh 50* and RmlCD inh mix inconclusive.
Screening COc1cccc2cc(C(=O)NCc3ccccn3)c(=O)oc12 returned RmlCD inh mix 7.
`COc1ccc(-c2nnc(NC(=O)c3ccc(S(=O)(=O)N4CCCc5ccccc54)cc3)o2)cc1` gave HIV RNase H inh 52*.
`CCCCC[C@H](O)/C=C/[C@H]1[C@H](O)CC(=O)[C@@H]1CCCCCCC(=O)O` gave RmlCD inh mix -2.
Screening CCOC(=O)c1sc2nc(SCC(=O)NCc3ccco3)n(Cc3ccccc3)c(=O)c2c1C returned HIV RNase H inh 66*.
For CCC1CCc2c(sc(NC(=O)c3ccoc3C)c2C(N)=O)C1 (stereo unspecified) the results were HIV RNase H inh 53* and RmlCD inh mix -3.
Screening O=C(NCc1ccccn1)c1cn(CCc2ccccc2)nn1 returned HIV RNase H inh 68* and RmlCD inh mix 10.
Screening Cn1c(C(=O)NCC2CCCO2)cc2c(=O)n(C)c3ccccc3c21 (stereo unspecified) returned HIV RNase H inh -5 and RmlCD inh mix -4.
`COc1ccc(-c2cc(-n3c(C(F)(F)F)nc4ccccc43)n(CCC#N)n2)cc1` gave HIV RNase H inh -21 and RmlCD inh mix 7.
For O=C(CCc1ccccc1)Nc1nc2ccc(S(=O)(=O)N3CCOCC3)cc2s1 the results were HIV RNase H inh 64* and RmlCD inh mix 8.
For O=C(Nc1cccc(-c2cn3cccnc3n2)c1)c1ccco1 the results were HIV RNase H inh -1 and RmlCD inh mix 33.
CN(C)c1ccc(C(C(=O)NC(C)(C)C)N(C(=O)c2csnn2)C2CC2)cc1 (stereo unspecified) was read as HIV RNase H inh 4 and RmlCD inh mix -15.
Screening Cc1[nH]c2ccc3c(ncn3CCC#N)c2c1C returned HIV RNase H inh -3 and RmlCD inh mix 9.
Screening COc1ccc(C2CC(=O)C(C=NCCN3CCOCC3)=C(O)C2)cc1 (stereo unspecified) returned HIV RNase H inh 54* and RmlCD inh mix -26.
O=C(O)COc1ccc(=O)n(-c2ccccc2)n1 was read as RmlCD inh mix 6.
Clc1cccc(-c2nnc3sc(-c4ccc5c(c4)OCO5)nn23)c1 was read as HIV RNase H inh 75*.
O=C1CC(Sc2nnc(-c3ccccc3O)o2)C(=O)N1c1ccccc1 (stereo unspecified) was read as HIV RNase H inh 55*.

Bioassay records (PubChem BioAssay)
